# Most compounds without a hit are left out; they make up all but 2.4% or so of the library.
# GLP1R cytotox = cytotoxic in the GLP-1 receptor inverse agonist counter-screen; Potency, µM (highest dose often 38.3 µM), without a hit: at the highest dose activity change, negative = inhibition, usual class: inhibitors; AID 624418; HEK293 cAMP-luciferase reporter cells, luminescence, 24 h; 410,000 tested, 0.13% active;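 note: loss of luciferase light is scored as toxicity; potency is the fitted concentration of half-maximal effect; % is set by controls: 0 for no effect and ±100 for the full control effect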
#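 Cells in DMEM/10% Nu serum/1% pen-strep, 1536-well format. Pre-incubated 12 h, dosed with 23 nL compound, incubated a further 24 h. Luciferase detection, 12 min at room temp, luminescence.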
# TRHR enhancer = allosteric enhancers of human TRH receptor. P34981. 360,000 tested, 0.66% active. enhancement, % at 2 µM. TRHR cells, fluo-8 calcium fluorescence, EC20 TRH enhancement. AID 493056; in the data active = enhancement above about 30%; note: 0% is about no effect
#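 Enhancer read-out: after compound pinning and an initial kinetic agonist-mode read, an EC20 of TRH (10 nM final) was injected and fluo-8 calcium signal (Ex 480/Em 530) followed at 1 s/cycle for 100 cycles in TRHR-expressing cells.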
# GLP-1R agonist = activates the human GLP-1 receptor; P43220; HEK293 GLP-1R CRE-luciferase, luminescence, 4-6 h; cells express a hypersensitive GLP-1R form; Potency, µM (highest dose often 45.6 µM), for inactives: at the highest dose activation, usual class: activators; 380,000 tested, 0.007% active; AID 624172; note: potency is the fitted concentration of half-maximal effect; % of control where 0% means no effect
# Target sequence (P43220 whole entry, looked up): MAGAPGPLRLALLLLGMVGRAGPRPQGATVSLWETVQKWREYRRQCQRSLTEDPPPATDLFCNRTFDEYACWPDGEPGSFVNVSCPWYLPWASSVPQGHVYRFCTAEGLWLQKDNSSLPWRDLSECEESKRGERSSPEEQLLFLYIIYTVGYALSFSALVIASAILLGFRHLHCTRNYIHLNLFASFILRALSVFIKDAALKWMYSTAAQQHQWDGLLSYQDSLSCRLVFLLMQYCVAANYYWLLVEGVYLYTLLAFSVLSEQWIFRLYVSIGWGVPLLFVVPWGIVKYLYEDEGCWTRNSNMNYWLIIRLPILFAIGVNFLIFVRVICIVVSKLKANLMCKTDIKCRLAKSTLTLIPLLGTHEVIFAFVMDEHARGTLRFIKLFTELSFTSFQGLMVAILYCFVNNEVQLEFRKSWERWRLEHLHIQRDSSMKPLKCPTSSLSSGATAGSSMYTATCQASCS
# GLP-1R inv ag = inverse agonists of human GLP-1 receptor; P43220; HEK293 GLP-1R CRE-luciferase, luminescence, 24 h; GLP-1R form is constitutively active; Potency, µM (series often up to 38.3 µM), for the others: top-dose activity change, negative = inhibition, hits mostly inhibitors; 410,000 tested, 1.6% active; AID 624417; note: potency is the fitted concentration of half-maximal effect; % is set by controls: 0 for no effect and ±100 for the full control effect; nearly all actives have a fitted effect of over 55% in size
#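 Readout was luciferase luminescence, measured 12 min after detection reagent at room temperature. Beforehand, GLP-1R reporter HEK293 cells had sat 12 h, then received compounds for 24 hr at 37 deg C.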
# PTHR1 ag = activates the human parathyroid hormone receptor PTHR1 | Potency, µM (top dose mostly 115 µM), for inactives: at the top dose activation, usual class: activators | 410,000 tested, 0.075% active | HEK293 GP2 PTHR1 cells, GloSensor cAMP luminescence, 1 h; note: potency is the fitted concentration of half-maximal effect; nearly all actives have a fitted effect of over 55% in size
#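 HEK-293-derived GP2 cells expressing PTHR1 and a GloSensor cAMP reporter, 3,000/well, plated overnight, given luciferin plus IBMX (each 0.5 mM as added) for 1 h at 37 °C, then compound for 1 h at 37 °C. Luminescence was read after 15 min at room temperature.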
# TRHR agonist = activates the human TRH receptor; 360,000 tested, 0.18% active; activation, % at 2 µM; AID 493084; P34981; TRHR cells, calcium flux fluo-8, FDSS agonist mode; in the data active = activation above about 30%; note: 0% is about no effect
#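 Steps: seed TRHR cells overnight; add fluo-8 no-wash Ca dye, RT 30 min–1.5 h; record 10 s baseline; pin-transfer compounds; monitor fluorescence 1 cycle/s for the agonist window. Calcium increases flag candidate agonists.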
# Active calls of the source: *; i = inactive; ? = inconclusive; . = no result shown; [ ] = another dose, or the depositor's remark. Unless noted, calls come from the whole dose curve; as a rule, active = well fitted curve in the direction sought with a large enough effect; inconclusive = small, poorly fitted or top-dose-only effect, or another doubt; inactive = no such curve, though single readings can be large; an effect the other way counts as inactive or inconclusive.
SMILES,GLP1R cytotox,TRHR enhancer,GLP-1R agonist,GLP-1R inv ag,PTHR1 ag,TRHR agonist
O=C(c1ccc(OC2CCN(Cc3ccc(C(F)(F)F)cc3)CC2)cc1)N1CCCCC1,-4%,-7,6%,?,-23%,0
COc1ccc(C)cc1N(C(=O)c1ccccc1)c1nc2ccccc2s1,-6%,-5,-13%,?,i,-1
Cc1cccc(NC(=O)CCNS(=O)(=O)c2cccc3nsnc23)c1C,0%,13,7%,5%,-36%,-1
CN(CCc1nc2ccccc2[nH]1)Cc1nc(CC2CC2)no1,-3%,-1,-1%,-11%,i,0
CCCC1=Nc2cc(C(=O)NCCN3CCOCC3)ccc2Sc2ccccc21,-1%,9,6%,?,-18%,2
Cc1c(Cl)cccc1NC(=O)COC(=O)c1c2c(nc3ccccc13)CCN(Cc1ccccc1)C2,-9%,3,-6%,?,-28%,0
COC(=O)c1c(NC(NC(=O)C(C)C)C(Cl)(Cl)Cl)sc2c1CCC2 (stereo not given),-5%,1,-2%,8.9µM*,-33%,0
CS(=O)(=O)c1ccc(-n2c(=O)n(Cc3ccccc3)c(=O)c3[nH]cnc32)cc1,-16%,-5,-1%,17%,i,1
O=C(CC1CCCCC1)Nc1nc2ccccc2s1,12%,36*,7%,-4%,-26%,1
CCCCOc1ccc(CSCCNC(=S)Nc2ccccc2)cc1,3.2µM*,-4,-4%,1.8µM*,-31%,0
O=C(Nc1ccc(Cl)cc1)c1cc2c(Cl)nc3ccccc3c2s1,-6%,48*,0%,-1%,-20%,1
NNC(=O)CNC(c1ccccc1)c1cc(Br)ccc1NC(=O)CCN1CCOCC1 (stereo not given),0%,36*,3%,93%,-20%,-1
O=C(Nc1ccc(S(=O)(=O)Nc2ncccn2)cc1)C(F)(F)F,-1%,-5,-4%,18%,?,0
CC1(C)CC(=O)c2c(Cc3ccccc3)noc2C1,0%[0.307 µM],32*,20%,-10%[0.307 µM],-5%,0
COc1ccc(NC(=O)c2ccc3[nH]c(C)c(C)c3c2)cc1,-19%,6,3%,?,-5%,0
C[C@@H](c1ccccc1)N1C[C@H](COCc2ccccc2)Oc2cc(N3CC[C@H](O)C3)ccc2S1(=O)=O,-12%,.,-1%,10µM*,-13%,.
C[C@@H]1CN([C@H](C)CO)C(=O)Cc2cc(NC(=O)CCC(F)(F)F)ccc2O[C@@H]1CN(C)S(=O)(=O)c1ccccc1,4%,.,2%,4%,i,.
NC(=O)c1ccsc1NC(=O)COC(=O)C1=NNC(=O)CC1,1%,0,-2%,8%,i,0
CSc1cccc(NC(=S)N(CCC(C)C)C2CCN(C(C)C)CC2)c1,?,-7,-2%,8.9µM*,i,0
CCOC(=O)CSc1nc2sc3c(c2c(=O)n1-c1ccc(OC)cc1)CCN(C)C3,2%,-3,3%,-3%,i,1
O=C(Cc1ccccc1F)Nc1nc(-c2ccc(F)cc2)cs1,-8%,-3,2%,8.9µM*,-21%,0
COc1ccc(N(Cc2ccccc2)C(=O)c2nc(SC)ncc2Cl)cc1,4%,-14,.,11µM*,-7%,0
CCC(C(=O)Nc1cccc(C#N)c1)n1c(=O)c(-c2ccccc2NC(C)=O)nc2ccccc21 (stereo not given),-21%,-7,.,?,14%,-1
CC[C@@]12C(=O)N(c3cccc(F)c3)C(=O)N1[C@H](c1ccc(F)cc1)[C@@H]1C(=O)N(C3CCCCC3)C(=O)[C@@H]12,-6%,-5,-3%,?,-2%,0
O=C(CCC(=O)N1CCN(c2ccc(Cl)c(Cl)c2)CC1)c1ccccc1,5%,7,-5%,11µM*,-27%,0
SMILES,GLP1R cytotox,TRHR enhancer,GLP-1R agonist,GLP-1R inv ag,PTHR1 ag,TRHR agonist
CCN(CC)C(=O)C1CCCN(c2ccc([N+](=O)[O-])cc2/C=N/NC(=O)c2cccc(Br)c2)C1 (stereo not given),-19%,11,-13%,2µM*,i,0
O=C(COC(=O)c1ccc(Cl)cc1[N+](=O)[O-])NC(=O)c1ccccc1,-11%,-3,3%,3%,i,1
Cc1ccc(C)c(NC(=O)C(c2ccccc2)N2Cc3ccccc3C2=O)c1 (stereo not given),12%,32*,.,7%,i,0
CCCCN(CCCNc1ncnc2nc[nH]c12)c1ccccc1,-9%,-4,-1%,10µM*,-35%,0
CCN(CC)c1ccc(C(=C2C=CC(=[N+](CC)CC)C=C2)c2ccccc2)cc1,5µM*,.,-5%,?,-38%,.
COc1ccc(-c2cc(OC(=O)c3cccc(C)c3)c3c(C)oc(C)c3c(=O)c2)cc1,11%,8,.,-14%,i,-1
COc1ccc(C(=O)c2cn(Cc3ccccc3)c3ccccc3c2=O)cc1OC,-16%,48*,.,4%,i,0
CCc1ccc(NC(=O)c2ccc(F)c(S(=O)(=O)NCC3COc4ccccc4O3)c2)cc1 (stereo not given),?,3,-7%,5µM*,-47%,0
CCN(C(=O)c1ccc2c(c1)N(Cc1cccc(Cl)c1)C(=O)c1ccccc1S2=O)c1ccccc1 (stereo not given),-27%,-4,.,10µM*,i,0
O=C(Nc1cccc(Cl)c1)C1=Cc2cc(Cl)ccc2OC1,-22%,5,-20%,10µM*,-81%[57.5 µM],1
COc1cccc(NC(=O)Nc2ccc(C(C)(C)C)cc2)c1,-31%,2,9%,6.3µM*,-30%,1
CC[C@]12c3[nH]c4ccc(OC)cc4c3CCN1C(=O)C(CC(=O)NCCCOC)C[C@@H]2C(=O)N1CCN(C(=O)c2ccco2)CC1 (stereo not given in full),-1%,.,-1%,-9%,-1%,.
Nc1c(C(=O)O)ccc2c1C(=O)c1ccccc1C2=O,10µM*,4,3%,1%,-15%,1
CCOC(=O)N1N=C(c2ccc(OC)cc2)CC1(O)C(F)(F)F (stereo not given),6%,32*,18%,?,-37%,0
CCOC(=O)CSc1nnc(CNc2ccc(Cl)cc2)n1-c1ccccc1,3%,18,0%,-2%,i,0
COc1ccc(-c2csc(N3CCC(c4ccccc4)CC3)n2)cc1,-2%,8,1%,4%,-6%,0
Cc1ccc(C)c(N2CCN(C(=O)c3ccc(CS(=O)Cc4ccc(Cl)cc4)o3)CC2)c1 (stereo not given),-23%,2,-4%,10µM*,-92%,0
O=C(CNC(=O)c1cccs1)N/N=C/c1ccco1,-5%,2,3%,13%,-22%,1
COc1ccc(/C=c2\s/c(=C/C(=O)c3ccc(C)cc3)[nH]c2=O)c(OC)c1,15%,1,1%,31%,i,54*

# Compound activity from PubChem.
